38 compounds from PubChem BioAssay (Tox21) can be followed below.

Results filed as inconclusive are left out. Entries that show only a call come without a potency. A number with no mark means an inactive call. Active and inactive are the calls of the source. Calls follow the shape of the full dose curve.

Sequence of Peroxisome proliferator-activated receptor gamma (Homo sapiens) (P37231 whole entry, looked up): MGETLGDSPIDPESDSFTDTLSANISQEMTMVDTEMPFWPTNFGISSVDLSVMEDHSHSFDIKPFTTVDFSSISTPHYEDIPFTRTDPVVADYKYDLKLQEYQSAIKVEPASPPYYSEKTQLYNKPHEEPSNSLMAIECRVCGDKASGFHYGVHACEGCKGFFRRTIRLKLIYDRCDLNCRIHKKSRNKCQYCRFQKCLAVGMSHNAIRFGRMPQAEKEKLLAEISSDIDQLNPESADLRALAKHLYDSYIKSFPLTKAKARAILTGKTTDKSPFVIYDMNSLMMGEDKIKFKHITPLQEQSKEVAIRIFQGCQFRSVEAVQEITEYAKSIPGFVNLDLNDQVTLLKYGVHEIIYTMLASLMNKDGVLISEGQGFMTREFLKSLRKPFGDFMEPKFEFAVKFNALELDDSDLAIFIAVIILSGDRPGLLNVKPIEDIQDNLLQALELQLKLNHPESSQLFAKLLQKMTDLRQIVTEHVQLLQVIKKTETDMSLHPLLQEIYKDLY

In this experiment the target is Peroxisome proliferator-activated receptor gamma (Homo sapiens) (UniProt P37231). The experiment in a line: qHTS assay to identify small molecule antagonists of the peroxisome proliferator-activated receptor gamma (PPARg) signaling pathway (AID 743191). Also: nearly all actives have a fitted effect of over 30% in size. The conditions noted are these: HEK293H PPARg-UAS-bla, beta-lactamase ratio, antagonist, 17 h; series mostly up to 62.6 µM. An outline of the steps:
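GeneBLAzer PPARg UAS-bla HEK293H cells, 5 h post-plating, exposed to compounds 17 h at 37C. LiveBLAzer B/G FRET substrate added for 1 h at room temperature; beta-lactamase reporter read by fluorescence intensity.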
A general note: qHTS replaces the single test concentration by a dilution series.
Consider `O=Cc1cccc(Br)c1`, for which the Potency result is “inactive”.

In the case of `CN1[C@@H]2CC[C@H]1CC(OC(=O)C(O)c1ccccc1)C2` (stereo partly drawn), the Potency entry is “inactive”.

Turning to `CCCCCCCCN1CCCC1=O`, the Potency entry was “inactive”. On the same count and under the same terms, the value for `CC[N+](C)(CC)CCOC(=O)C1c2ccccc2Oc2ccccc21` was “inactive”; that for `CCOC(=O)OC(C)OC1=C(C(=O)Nc2ccccn2)N(C)S(=O)(=O)c2ccccc21` (stereo not drawn) was “inactive”. Regarding `CC(=O)NC(=O)c1ccccc1O`, the Potency entry is “inactive”. For the compound `CCCCCCCC1CCCC1=O` (stereo not drawn), the Potency result is “inactive”.

On to `[Ca+2]`, for which the Potency result is “inactive”. Turning to `CC(CO)(CO)[N+](=O)[O-]`, the Potency entry was “inactive”. Consider `CCCc1ncc(C[n+]2ccccc2C)c(N)n1`, for which the Potency entry was “inactive”. As for `CN1CC(=O)N/C1=N/C(=O)Nc1cccc(Cl)c1`, the Potency result was “inactive”. Take `CC(C)(C)C(=O)Oc1ccc(S(=O)(=O)Nc2ccccc2C(=O)NCC(=O)O)cc1`: the Potency entry is “inactive”. Turning to `Cc1ccc(-c2ncc(Cl)cc2-c2ccc(S(C)(=O)=O)cc2)cn1`, the Potency entry is “inactive”. Turning to `CCCCN1C=CN(C)C1`, the Potency result is “inactive”. On the same count and under the same terms, the entry for `NC(CCC(=O)O)C(=O)O` (stereo not drawn) is “inactive”. In the case of `CC(CC=O)CC(C)(C)C` (stereo not drawn), the Potency entry was “inactive”.

For the compound `C[N+]1(C)[C@@H]2CC(OC(=O)[C@H](CO)c3ccccc3)C[C@H]1[C@@H]1O[C@@H]12` (stereo partly drawn), the Potency entry was “inactive”.

For `CC(=O)c1ccc2ccccc2c1`, the Potency entry was “inactive”. On to `CCCCc1ccc2c(n1)[C@@H](c1ccc(OC)cc1C[C@H](C)C(=O)O)[C@H](C(=O)O)[C@H]2c1ccc2c(c1)OCO2`, for which the Potency result is “inactive”. `CN(C)[C@@H]1C(=O)C(C(=O)NCN2CCCC2)=C(O)[C@@]2(O)C(=O)C3=C(O)c4c(O)cccc4[C@@](C)(O)C3C[C@@H]12` (stereo partly drawn): the Potency entry is “inactive”.

Regarding `NS(=O)(=O)Cc1noc2ccccc12`, the Potency entry is “inactive”. For the compound `CN(C)C(=O)Oc1ccc[n+](C)c1`, the Potency entry was “inactive”.

As for `CCOC(=O)C1=NOC(c2ccccc2)(c2ccccc2)C1`, the Potency result was “inactive”. Regarding `CC/C=C\CCOC(C)OCC` (stereo not drawn), the Potency entry was “inactive”. Take `CC(=O)C1CCCCC1=O` (stereo not drawn): the Potency entry is “inactive”.

As to `CCC1C(=O)OCC1Cc1cncn1C` (stereo not drawn), the Potency entry is “inactive”. As to `O=S(=O)(O)c1cc(O)c(O)c(S(=O)(=O)O)c1`, the Potency entry was “inactive”. On to `CCOc1ccccc1OCC`, for which the Potency entry is “inactive”. Regarding `CCCCCC(=O)OCCc1ccccc1`, the Potency result was “inactive”. Still for that read-out and setting: the value for `CN(C)CCCN(C)CCCN(C)C` was “inactive”. Regarding `COc1ccc2cc1Oc1cc3c(cc1OC)CC[N+](C)(C)[C@H]3Cc1ccc(cc1)Oc1c(OC)c(OC)cc3c1[C@@H](C2)[N+](C)(C)CC3`, the Potency result is “inactive”. The same measure, in the same setting: the value for `CCCCCC(C)N` (stereo not drawn) was “inactive”.

In the case of `CCN[C@@H]1C[C@H](N)[C@@H](OC2OC(CN)=CCC2N)[C@H](O)[C@H]1O[C@H]1OC[C@](C)(O)[C@H](NC)[C@H]1O` (stereo partly drawn), the ratio activity, negative = inhibition was -0.0427% [at 0.55 µM]. In the case of `O=[N+]([O-])c1ccc(/C=N\O)o1`, the Potency entry was “inactive”.

With `CCN(Cc1ccccc1)c1ccccc1`, the Potency entry was “inactive”. For `CN(C)CCN(C)CCN(C)C`, the Potency entry was “inactive”. Turning to `CCN[C@H]1C[C@H](C)S(=O)(=O)c2sc(S(N)(=O)=O)cc21`, the Potency entry is “inactive”. For the compound `O=C(CO)[C@@H](O)[C@H](O)[C@@H](O)CO`, the Potency result is “inactive”.
